Dicer inh – inhibitors of human Dicer processing of pre-microRNA; Q9UPY3; cat-ELCCA pre-miR-21 Dicer processing, chemiluminescence; hits give high values; z-score at 25 µM; hit rate 6% among 47,000; in the data active = z-score above about 3, passing the limit was not always enough;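 also: higher signal means more uncleaved substrate so more Dicer inhibition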
Of the large screens only hits and unclear results are named; the others gave an inactive call. Only a selection was taken, and hits are over-represented in it overall.

CCOC(=O)c1c(NC(C)=O)sc(C(=O)CC)c1C	Dicer inh 6.1
COC(=O)c1cc(OC)c(OC)cc1NS(=O)(=O)c1ccc(F)c(F)c1	none
CCOC(=O)NNC(=S)Nc1cccc(C)c1	Dicer inh 3.8
O=C(O)CCS/C=C/c1ccccc1	none
N/C(=N\OC(=O)Nc1ccccc1)c1nccnc1Sc1ccc(Cl)cc1	none
CCOc1ccc(/C(O)=C2/C(=O)C(=O)N(CCCN(C)C)C23C(=O)N(CC)c2ccccc23)cc1 (centres undefined)	none
O=c1cc(-c2ccccc2)nc2nc(C(F)(F)F)[nH]n12	none
COc1ccc(C2CC(=O)C3=C(C2)Nc2ccccc2NC3c2cccc(O)c2)cc1 (centres undefined)	none
Cc1ccc(C2/C(=C(\O)c3ccc(Cl)cc3)C(=O)C(=O)N2c2nccs2)cc1 (centres undefined)	none
COc1ccc(C2C/C(=N/O)C(C)C(c3ccc(OC)cc3)N2)cc1 (centres undefined)	none
CCNC(=O)c1c(C)nc2ccccn12	none
O=C(CN1C2=NCCCN2c2ccccc21)c1ccc2c(c1)OCO2	none
COc1ccc(OC)c(Sc2ccc(C(F)(F)F)cc2[N+](=O)[O-])c1	Dicer inh 7.8
Cc1cc(F)ccc1S(=O)(=O)N(C(=O)c1cccnc1)c1ccc2oc(=O)sc2c1	Dicer inh 4.8
O=C(CC1CC(=O)Oc2ccccc21)Nc1nccs1 (centres undefined)	Dicer inh 3.83
Nc1cccc(-c2nc3ccc(N)cc3[nH]2)c1	none
O=C(Nc1ccc(S(=O)(=O)N2CCc3ccccc32)cc1)c1ccco1	none
Cc1ccc(S(=O)(=O)NCc2ccc3[nH]c4c(c3c2)CCCC4)cc1C	none
O=C(Nc1cc(-c2nc3cc(Cl)ccc3o2)ccc1Cl)c1ccco1	none
Cc1nn(C(=O)c2ccco2)c(C)c1Sc1ccccc1	none
CSc1ccc(/C=C/c2nc3n(n2)C=COc2ccccc2-3)cc1	none
Cc1ccc(CN2C(=O)C(O)(c3c(C)[nH]c4ccccc34)c3ccccc32)cc1 (centres undefined)	none
O=C1c2ccccc2-c2n[nH]c3cccc1c23	none
O=C1CCOc2cc3c(cc21)C(=O)CCO3	Dicer inh 3.61
O=C1CC(c2ccccc2)CC2=C1C(c1ccco1)n1ncnc1N2 (centres undefined)	Dicer inh 3.9
CCOC(=O)c1noc(C)c1-c1csc(N/N=C/c2ccccc2Cl)n1	none
COC(=O)C1=C(C)NC(C)=C(C(=O)OC)C1c1ccccc1[N+](=O)[O-]	Dicer inh 11
O=C(Nc1ccccc1)Sc1cc(C(F)(F)F)cc(C(F)(F)F)c1	none
O=C(NCCc1cccs1)N1CCN(C2c3ccccc3-c3ccccc32)CC1	none
Cc1c(Cl)cccc1N1C(=O)C2C(c3ccccc3)OC3(C(=O)c4ccccc4C3=O)C2C1=O (centres undefined)	none
COC(=O)Cn1nnc2sc3c(c2c1=O)CCCC3	none
CN1CCN(Cc2c(O)ccc3c(=O)c(-c4ccccc4Cl)coc23)CC1	none
Cc1cc([N+](=O)[O-])nn1CC(=O)Nc1ccc2c(c1)OCO2	none
COc1ccccc1OCCSc1nc(C)cc(C)n1	none
CCOC(=O)c1c(NC(=O)c2ccco2)sc2c1CCC(CC)C2 (centres undefined)	none
CN(C)c1ccc(NC2CC(=O)N(c3ccc(F)cc3)C2=O)cc1 (centres undefined)	none
CCCn1c(Nc2nc3ccccc3n2C)nc2ccccc21	Dicer inh 4.9
CNCCc1cnc(CCC(c2ccccc2)c2ccccc2)[nH]1	none
CC(=O)C1=CN=C(c2ccc(Cl)cc2)SC1	none
COc1ccc(C2Nc3ccc(C(=O)c4ccccc4)cc3NC3=C2C(=O)CCC3)c(OC)c1 (centres undefined)	none
CCOC(=O)NNC(=S)Nc1ccccc1	none
Cc1cc2ncc(-c3ccnc(SCc4cccc(Cl)c4)n3)c(C)n2n1	none
CCN(CC)CC#CCC(O)(c1ccccc1)c1ccccc1	none
Clc1ccc(-n2nnnc2-c2cccnc2)c(Cl)c1	none
Cc1ccc(-c2nc3cc(N)ccc3o2)cc1N	none
CCOC(=O)/C(C#N)=C/c1ccc(Br)cc1	none
COc1ccc2nc(Sc3c(-c4ccccc4)c4ccccc4[nH]c3=O)[nH]c2c1	none
CCCCCCCNc1c2c3c(cccc3n(C)c1=O)C(=O)c1ccccc1-2	none
O=c1cc(-c2ccccc2)nc2c(-c3ccccc3)c(C(F)(F)F)[nH]n12	Dicer inh 4
CC(C)C1Oc2ccc(Cl)cc2C2CC(c3ccccc3O)=NN21 (centres undefined)	none
CCCCCCn1c(C2CC(=O)N(c3ccccc3)C2)nc2ccccc21 (centres undefined)	none
COc1ccc(C2Nc3ccccc3-c3cc(C)nn32)cc1 (centres undefined)	none
CCOC(=O)c1cnc2n(c1=O)CCS2	Dicer inh 3.2
O=C(O)CCSc1cccc2cccc(C(=O)O)c12	none
O=C(Nc1ccc(F)cc1F)c1cccs1	Dicer inh 6.38
COc1cccc(N2C(=O)CC(c3c[nH]c4ccccc34)C2=O)c1 (centres undefined)	none
CCOC(=O)c1cc(CC)sc1NC(=S)Nc1ccccc1C(F)(F)F	none
Cc1cc(=O)[nH]c(SCCOc2ccc(C)c(C)c2)n1	none
Cc1cc(C)cc(CC2CC(=O)N(c3nc(C)cc(C)n3)C2=O)c1 (centres undefined)	none
Nc1cccc(/C=C/c2nc3ccc(N)cc3[nH]2)c1	Dicer inh 3.7
CC(NCCC(c1ccccc1)c1ccccc1)c1ccccc1 (centres undefined)	none
CC(C)c1ccc(CNCCSc2nnnn2C)cc1	none
Clc1ccc(CN2CCCN(c3ncnc4scc(-c5ccccc5)c34)CC2)cc1Cl	none
Cc1nnc(N2C(=O)C(O)=C(C(=O)c3cccs3)C2c2cccc(Oc3ccccc3)c2)s1 (centres undefined)	none
O=C(Cn1c(-c2ccccc2)cc(=O)n2ncnc12)N/N=C/c1ccc2c(c1)OCO2	none
O=C1C2C(c3ccc(F)cc3F)OC3(C(=O)c4ccccc4C3=O)C2C(=O)N1c1ccc(Cl)cc1 (centres undefined)	none
CCOC(=O)N1CCc2c(sc(N)c2C(=O)c2ccc(Cl)cc2)C1	none
Cn1c(=O)c2c(ncn2CC(=O)N2CCCCC2)n(C)c1=O	none
CC(=O)Nc1c(-c2ccc(Br)cc2)c(C(F)(F)F)nn1C	none
O=C(O)CSCC(=O)NC1CCCc2ccccc21 (centres undefined)	none
CCOC(Cc1nnc(SCC(=O)c2ccccc2)n1C)OCC	none
O=C(NCc1ccc(S(=O)(=O)N2CCN(C(=O)C3CCCO3)CC2)s1)c1ccccc1 (centres undefined)	none
Cc1ccc2nc(Cc3ccc4nc(N)sc4c3)oc2c1	Dicer inh 4.73
CCOc1cc(C2Nc3ccccc3NC3=C2C(=O)CC(c2ccccc2)C3)ccc1O (centres undefined)	none
COc1cc2c(cc1OC)/C(=C/c1cc(OC)c(OC)c(OC)c1)C(=O)N2	none
O=C1CC(c2ccc(Cl)cc2)Sc2nc(-c3ccccc3)nn21 (centres undefined)	Dicer inh 4.12
O=C(c1cccs1)N1CCc2ccccc2C1	Dicer inh 3.7
O=c1oc2c(-c3ccccc3F)cc(O)cc2s1	none
O=C(NC(OCc1ccccc1)(C(F)(F)F)C(F)(F)F)c1ccccc1	none
COC(=O)C/C(=N\NC(=O)c1ccccc1N)C(=O)OC	none

Compound activity deposited in PubChem by Center for Chemical Genomics, University of Michigan.
